Compound activity from PubChem.
BAZ2B inh: blocks human BAZ2B; Q9UIF8; AlphaScreen BAZ2B-H3K14Ac peptide displacement; 4.4% of 360,000 active; Potency, µM (titrated, usually from 114 µM), inactives show at the top dose activity change, negative = inhibition, usual class: inhibitors; AID 504333; note: % is set by controls: 0 for no effect and ±100 for the full control effect; nearly all actives have a fitted effect of over 60% in size
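Protein-peptide AlphaScreen: BAZ2B 50 nM, b-H3K14Ac 50 nM, 1x PBS pH 7.4 + 0.01% Tween-20. Preincubation 30 min RT; cpd 30 min RT (top 110 uM); beads 20 min RT, light-protected.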
JMJD2A Tudor: JMJD2A Tudor domain (human) inhibition; O75164; AlphaScreen JMJD2A-Tudor / H3K4me3 peptide binding; Potency, µM (top dose mostly 114 µM), for inactives: at the highest dose activity change, negative = inhibition, most hits filed as inhibitors; 4.4% of 390,000 active; AID 504339; note: % is set by controls: 0 for no effect and ±100 for the full control effect; nearly all actives have a fitted effect of over 50% in size
Target sequence (O75164 whole entry, looked up, the tested form may be a part): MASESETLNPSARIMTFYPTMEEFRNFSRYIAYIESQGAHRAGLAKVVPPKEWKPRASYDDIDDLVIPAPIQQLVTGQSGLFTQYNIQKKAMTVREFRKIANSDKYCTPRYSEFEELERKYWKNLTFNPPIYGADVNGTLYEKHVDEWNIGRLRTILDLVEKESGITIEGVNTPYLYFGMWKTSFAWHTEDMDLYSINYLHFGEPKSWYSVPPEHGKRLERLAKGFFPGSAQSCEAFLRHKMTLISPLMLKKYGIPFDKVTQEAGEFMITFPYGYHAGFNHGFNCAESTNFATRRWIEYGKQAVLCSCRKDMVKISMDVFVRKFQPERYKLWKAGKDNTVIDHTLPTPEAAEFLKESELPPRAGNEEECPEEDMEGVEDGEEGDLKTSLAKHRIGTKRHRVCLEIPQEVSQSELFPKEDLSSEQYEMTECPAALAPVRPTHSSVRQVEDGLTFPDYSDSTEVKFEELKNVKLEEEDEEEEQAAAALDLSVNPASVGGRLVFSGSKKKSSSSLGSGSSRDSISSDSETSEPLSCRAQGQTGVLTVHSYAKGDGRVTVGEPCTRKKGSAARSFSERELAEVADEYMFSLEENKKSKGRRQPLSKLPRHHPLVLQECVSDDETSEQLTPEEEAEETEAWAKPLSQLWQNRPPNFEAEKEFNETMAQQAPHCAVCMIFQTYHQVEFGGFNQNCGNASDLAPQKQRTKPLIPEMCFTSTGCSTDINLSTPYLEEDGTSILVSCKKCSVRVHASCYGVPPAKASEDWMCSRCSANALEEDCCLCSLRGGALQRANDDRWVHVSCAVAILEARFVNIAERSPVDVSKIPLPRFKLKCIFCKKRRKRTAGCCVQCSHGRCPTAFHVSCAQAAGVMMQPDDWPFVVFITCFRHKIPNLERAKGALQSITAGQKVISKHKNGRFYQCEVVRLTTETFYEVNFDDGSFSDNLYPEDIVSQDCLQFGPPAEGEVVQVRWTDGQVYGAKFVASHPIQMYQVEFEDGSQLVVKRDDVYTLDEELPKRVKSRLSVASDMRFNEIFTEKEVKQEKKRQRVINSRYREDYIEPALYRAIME
GLS inh: blocks human kidney-isoform glutaminase activity. O94925. GLS enzymatic activity, qHTS titration. Potency, µM (top dose mostly 45.5 µM), for inactives: top-dose activity change, negative = inhibition, most hits filed as inhibitors. 0.21% of 410,000 active. AID 624170; note: % is set by controls: 0 for no effect and ±100 for the full control effect
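Two-point fluorescence kinetic (t0, 30 min RT) for hKGA; glutamate detected via glutamate oxidase–HRP–Amplex Red. Substrate: 1 mM L-glutamine solution; buffer 45 mM KH2PO4, pH 8.2.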
G9a inh: inhibitors of human histone lysine methyltransferase G9a | Q96KQ7 | G9a H3K9 monomethylation, AlphaScreen, 2 h | Potency, µM (highest dose often 102 µM), without a hit: at the highest dose activity, negative = inhibition, usual class: inhibitors | 8.8% of 350,000 active | AID 504332; note: % is set by controls: 0 for no effect and ±100 for the full control effect; nearly all actives have a fitted effect of over 75% in size
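AlphaScreen detection with an anti-monomethyl H3K9 antibody quantified product after a 2 h room-temperature reaction containing 500 nM biotinylated H3K9 peptide, 20 µM SAM and 20 nM enzyme, which had been preincubated 15 min with compound.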
HP1b binding inh: HP1-beta chromodomain-methylated histone interaction inhibition; AlphaScreen HP1-beta / biotin-H3K9me3 peptide binding; 0.56% of 390,000 active; Potency, µM (titrated, usually from 114 µM), for inactives: top-dose activity change, negative = inhibition, usual class: inhibitors; AID 540317; note: nearly all actives have a fitted effect of over 70% in size
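AlphaScreen: HP1-beta (50 nM) preformed 30 min with biotin-H3(1-18)K9me3 peptide (50 nM) in PBS pH 7.4, 0.01% Tween-20. Compound added for 30 min at RT, then streptavidin donor/nickel chelate acceptor beads (10 ug/mL) for 30 min.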
Starred values were filed as active, the others as inactive; [ ] = dose if it differs, or a comment. In the library only some 10% were active in any assay of this set; here they are far more common. Calls come from the whole dose curve; as a rule, active = well fitted curve in the direction sought with a large enough effect; inconclusive = small, poorly fitted or top-dose-only effect, or another doubt; inactive = no such curve, though single readings can be large; an effect the other way counts as inactive or inconclusive. Potency is the fitted concentration of half-maximal effect.

`COc1ccc(NS(=O)(=O)c2ccc3c(c2)CCC(=O)N3)cc1` gave JMJD2A Tudor -13%.
For COc1ccc(C(=O)c2c(N)c(C(=O)Nc3cccc(OC)c3)c3ccccn23)cc1 the results were BAZ2B inh 0%, JMJD2A Tudor -22%, GLS inh -6%, G9a inh 28µM* and HP1b binding inh 6%.
Screening O/N=C/c1ccc2cccc(OCc3ccccc3)c2n1 returned BAZ2B inh -27%, JMJD2A Tudor -14%, GLS inh 10%, G9a inh 20µM* and HP1b binding inh 25%.
Cc1cc(C)nc(SCC(=O)c2ccc(O)c(O)c2)n1 was read as BAZ2B inh inconclusive, JMJD2A Tudor 13µM*, GLS inh 6%, G9a inh 1.8µM* and HP1b binding inh 20%.
`Cc1cc(C)n(C(=O)COc2ccccc2C)n1` gave BAZ2B inh 18%, JMJD2A Tudor 14%[57.1 µM], GLS inh 18%, G9a inh 0%[59 µM] and HP1b binding inh 44%.
For CN(C)c1ccc(NC(=O)CSC2=Nc3ccccc3C3=NC(CC(=O)NCc4ccccc4)C(=O)N23)cc1 (centres undefined) the results were BAZ2B inh -36%, JMJD2A Tudor inconclusive, GLS inh 4%, G9a inh 1.6µM* and HP1b binding inh 10%.
CC1CCN(C(=O)C2CCCCN2S(=O)(=O)c2cccc([N+](=O)[O-])c2)CC1 (centres undefined) was read as BAZ2B inh -32%, JMJD2A Tudor -24%, GLS inh 19%, G9a inh -28% and HP1b binding inh 6%.
Screening COC(=O)c1cc(-c2ccccc2)sc1N returned BAZ2B inh inconclusive, JMJD2A Tudor inconclusive, GLS inh -8%, G9a inh 4.5µM* and HP1b binding inh inconclusive.
CC(=O)c1ccc(N2CCN(C(=O)c3nn(Cc4ccccc4)c(=O)c4ccccc34)CC2)cc1 was read as BAZ2B inh -30%, JMJD2A Tudor -18%, GLS inh -1%, G9a inh 22% and HP1b binding inh 44%.
CC(C)C[C@@H](CN(C)N=O)N(C[C@H](Cc1ccccc1)N(CCc1ccccc1)N=O)N=O was read as BAZ2B inh -15%, JMJD2A Tudor -19%, GLS inh 2%, G9a inh 1%[59 µM] and HP1b binding inh 26%.
For COc1ccc(/C=C2/C(=N)N3N=C(CC(=O)N4CCCC4)SC3=NC2=O)cc1OC the results were BAZ2B inh -15%[57.1 µM], JMJD2A Tudor -14%, GLS inh -5%, G9a inh 19% and HP1b binding inh 18%.
`CCOc1ncccc1C(=O)OCC(=O)c1c(N)n(C)c(=O)n(C)c1=O` gave BAZ2B inh 16%, JMJD2A Tudor -5%, GLS inh 23%, G9a inh 20% and HP1b binding inh -2%.
`CCN(Cc1nc(-c2ccc(OC)cc2)oc1C)S(=O)(=O)c1ccc(Cl)cc1` gave BAZ2B inh inconclusive, JMJD2A Tudor 32%, GLS inh -4%, G9a inh 13µM* and HP1b binding inh inconclusive.
`CCOC(=O)C1(C)CCN1C(=O)c1ccccc1OC` (centres undefined) gave GLS inh 2%.
Cc1ccn2c(-c3n[nH]c(=S)n3Cc3ccccc3)c(C)nc2c1 was read as BAZ2B inh -7%, JMJD2A Tudor 3.5µM*, GLS inh 12%, G9a inh 7.1µM* and HP1b binding inh inconclusive.
CN1CCC(OC(=O)c2ccccc2Cl)CC1 was read as BAZ2B inh -5%, JMJD2A Tudor -6%, GLS inh -11%, G9a inh -25% and HP1b binding inh 38%.
Screening COc1cccc(CNC(=O)c2nn(C)c3c2CS(=O)(=O)c2ccccc2-3)c1 returned BAZ2B inh -9%, JMJD2A Tudor 2%, GLS inh 1%, G9a inh -2%[59 µM] and HP1b binding inh 29%.
Screening Nc1ccc(OCc2ccccc2)cc1[N+](=O)[O-] returned JMJD2A Tudor 40µM*, GLS inh 5% and HP1b binding inh inconclusive.
Screening CC(=O)CSc1ncnc2sc3c(c12)CCC(C)C3 (centres undefined) returned BAZ2B inh 6%, JMJD2A Tudor 23%, GLS inh -1%, G9a inh 40µM* and HP1b binding inh 51%.
CC[n+]1c(C=C2C=C(C)OC(C)=C2)sc2ccccc21 was read as BAZ2B inh -31%, JMJD2A Tudor -23%, GLS inh -18%, G9a inh -24% and HP1b binding inh 33%.
For COc1ccc(N=Nc2cc(C)c(O)c(CN3CCCCC3)c2)cc1 the results were BAZ2B inh 13µM*, JMJD2A Tudor 22µM*, GLS inh -6%, G9a inh 11µM* and HP1b binding inh 28µM*.
Cc1ccc(NS(=O)(=O)c2cccc3nsnc23)cc1[N+](=O)[O-] was read as BAZ2B inh -29%, JMJD2A Tudor -21%, GLS inh -12%, G9a inh 40µM* and HP1b binding inh 9%.
`O=C(NCC1CCCO1)C1CCN(C2CCN(CCCC3CCCC3)CC2)CC1` (centres undefined) gave BAZ2B inh 5%, JMJD2A Tudor -20%, GLS inh 1%, G9a inh 2% and HP1b binding inh 25%.
Screening O=C(Cn1cc([N+](=O)[O-])ccc1=O)N1CCc2ccccc21 returned JMJD2A Tudor -10%, GLS inh 4% and HP1b binding inh 20%.
Screening COc1ccc(S(=O)(=O)Nc2ccccc2C(=O)N2CCOCC2)cc1Cl returned BAZ2B inh -1%, JMJD2A Tudor -6%, GLS inh 0%, G9a inh -4% and HP1b binding inh 50%.
Screening CC(NCCCOc1cccc2ccccc12)c1ccccc1 (centres undefined) returned BAZ2B inh inconclusive, JMJD2A Tudor 22µM*, GLS inh 1%, G9a inh 11µM* and HP1b binding inh inconclusive.
`Cc1noc(Cn2c(=O)c3ccccc3n(CC(=O)Nc3cc(Cl)ccc3C)c2=O)n1` gave BAZ2B inh -3%, JMJD2A Tudor -1%, GLS inh -1%, G9a inh 3%[59 µM] and HP1b binding inh 31%.
CC(C)(C)c1ccc(/C=N/NC(=S)Nc2cccnc2)cc1 was read as BAZ2B inh -36% and G9a inh inconclusive.
`COc1ccc(CCNC(=O)c2ccc3c(c2)N(Cc2ccccc2)C(=O)c2ccccc2S3=O)cc1OC` (centres undefined) gave BAZ2B inh inconclusive, JMJD2A Tudor -33%, GLS inh 4%, G9a inh -25%[59 µM] and HP1b binding inh -4%.
For COc1ccc(CN2CCN(C(=O)c3ccco3)CC2)cc1 the results were BAZ2B inh 5%, JMJD2A Tudor -2%, GLS inh 10%, G9a inh 15%[59 µM] and HP1b binding inh 5%.
